Common to all, as to assay: DAPPL (digital affinity profiling via proximity ligation, sequencing); 10 mM Tris-HCl pH 7.5, 50 mM NaCl, 1 mM DTT, 4% glycerol, room temperature, 30 min; GST-TFs on glutathione beads, 16-mer random dsDNA library, 0.1% formaldehyde crosslink after washing; high values mean tight binding
The target in experiment [1] is T1, FEV (Homo sapiens, UniProt Q99581 1-238).
T1 sequence: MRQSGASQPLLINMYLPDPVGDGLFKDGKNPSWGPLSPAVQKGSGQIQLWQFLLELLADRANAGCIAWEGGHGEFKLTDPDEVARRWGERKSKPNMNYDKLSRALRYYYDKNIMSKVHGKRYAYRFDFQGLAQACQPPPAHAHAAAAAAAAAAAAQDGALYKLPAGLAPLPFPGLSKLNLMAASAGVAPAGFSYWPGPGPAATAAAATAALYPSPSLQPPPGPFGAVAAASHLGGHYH
Conditions: protein: recombinant; tags: N-terminal GST; dsDNA, one strand shown. Summed up:
(§1)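 After expression in yeast as GST fusions, human transcription factors were bound to glutathione beads, DNA-barcoded and mixed with a tag-only sample. The pools were incubated with 200 nmole of a 16-mer random double-stranded DNA library in Tris/NaCl/DTT/glycerol buffer (30 min, room temperature), washed and crosslinked with 0.1% formaldehyde. Proximity ligation with BsaI/T4 ligase ran for 1 h at 37 °C, before PCR amplification and sequencing on an Illumina NextSeq500. Binding signal is a hexamer's read frequency for a factor divided by its frequency for the tag-only sample.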

Experiment [2] addresses ETV5 (Homo sapiens, UniProt P41161 1-510). The note with it: protein: recombinant; tags: N-terminal GST; dsDNA, one strand shown. Summed up: as §1
In experiment [3] the target is HSF1 (Homo sapiens, UniProt Q00613 1-529). Conditions: protein: recombinant; tags: N-terminal GST; chain copies: 3; dsDNA, one strand shown. Summed up:
as §1

In experiment [4] the target is T2, SPIC (Homo sapiens, UniProt Q8N5J4 1-248).
T2 sequence: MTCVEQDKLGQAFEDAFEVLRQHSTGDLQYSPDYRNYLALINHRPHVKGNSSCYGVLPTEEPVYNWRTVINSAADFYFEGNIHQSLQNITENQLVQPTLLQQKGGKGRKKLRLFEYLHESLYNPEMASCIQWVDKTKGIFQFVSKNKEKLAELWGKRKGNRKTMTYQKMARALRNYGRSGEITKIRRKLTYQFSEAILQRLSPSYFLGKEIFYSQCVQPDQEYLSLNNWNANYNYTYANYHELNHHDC
Conditions: protein: recombinant; tags: N-terminal GST; dsDNA, one strand shown. Summed up: as §1

The target of experiment [5] is ELF4 (Homo sapiens, UniProt Q99607 1-663). Conditions: protein: recombinant; tags: N-terminal GST; dsDNA, one strand shown. Summed up: as §1
Experiment [6] deals with T3, ELK4 (Homo sapiens, UniProt P28324-2 1-405).
T3 sequence: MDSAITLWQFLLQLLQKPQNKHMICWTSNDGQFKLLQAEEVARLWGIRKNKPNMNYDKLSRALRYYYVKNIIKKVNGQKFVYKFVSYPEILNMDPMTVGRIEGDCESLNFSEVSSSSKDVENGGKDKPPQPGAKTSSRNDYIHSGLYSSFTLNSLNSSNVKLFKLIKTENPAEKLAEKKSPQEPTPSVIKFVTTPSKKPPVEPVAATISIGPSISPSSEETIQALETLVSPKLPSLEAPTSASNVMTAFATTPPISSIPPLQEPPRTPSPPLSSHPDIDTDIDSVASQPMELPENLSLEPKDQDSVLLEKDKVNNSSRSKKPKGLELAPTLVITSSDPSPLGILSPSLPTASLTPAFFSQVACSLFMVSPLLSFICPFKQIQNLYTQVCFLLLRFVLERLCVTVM
The note with it: protein: recombinant; tags: N-terminal GST; dsDNA, one strand shown. Summed up:
as §1

For experiment [7], the target named is T4, ETV2 (Homo sapiens, UniProt O00321 1-342).
T4 sequence: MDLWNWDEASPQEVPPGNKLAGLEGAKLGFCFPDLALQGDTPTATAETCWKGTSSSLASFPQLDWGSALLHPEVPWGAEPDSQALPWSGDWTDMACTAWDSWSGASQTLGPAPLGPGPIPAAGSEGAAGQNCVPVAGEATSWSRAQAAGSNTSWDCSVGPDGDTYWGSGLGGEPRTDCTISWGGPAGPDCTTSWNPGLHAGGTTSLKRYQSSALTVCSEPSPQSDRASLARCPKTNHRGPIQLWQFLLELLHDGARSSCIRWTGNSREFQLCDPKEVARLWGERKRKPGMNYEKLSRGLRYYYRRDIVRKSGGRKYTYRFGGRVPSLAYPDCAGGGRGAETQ
The note with it: protein: recombinant; tags: N-terminal GST; dsDNA, one strand shown. Summed up: as §1

Experiment [8] concerns the target T5, ELF3 (Homo sapiens, UniProt P78545 1-371).
T5 sequence: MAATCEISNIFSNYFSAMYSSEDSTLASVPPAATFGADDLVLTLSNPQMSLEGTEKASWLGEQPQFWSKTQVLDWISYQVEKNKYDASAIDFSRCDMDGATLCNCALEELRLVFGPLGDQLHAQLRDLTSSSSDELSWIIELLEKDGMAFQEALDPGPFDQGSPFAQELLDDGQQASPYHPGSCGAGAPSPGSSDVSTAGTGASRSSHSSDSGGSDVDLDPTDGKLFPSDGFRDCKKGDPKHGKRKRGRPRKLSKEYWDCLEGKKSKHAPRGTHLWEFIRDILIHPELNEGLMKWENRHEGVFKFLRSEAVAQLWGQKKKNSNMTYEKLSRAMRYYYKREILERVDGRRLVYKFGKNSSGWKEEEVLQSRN
Conditions: protein: recombinant; tags: N-terminal GST; dsDNA, one strand shown. Summed up:
as §1

Experiment [9] has as its target CRX (Homo sapiens, UniProt O43186 1-299). The note with it: protein: recombinant; tags: N-terminal GST; dsDNA, one strand shown. The gist of the method:
as §1

The target in experiment [10] is ETV1 (Homo sapiens, UniProt P50549 1-477). Conditions: protein: recombinant; tags: N-terminal GST; dsDNA, one strand shown. The gist of the method:
as §1

For experiment [11], the target named is T6, ERF (Homo sapiens, UniProt P50548 1-548).
T6 sequence: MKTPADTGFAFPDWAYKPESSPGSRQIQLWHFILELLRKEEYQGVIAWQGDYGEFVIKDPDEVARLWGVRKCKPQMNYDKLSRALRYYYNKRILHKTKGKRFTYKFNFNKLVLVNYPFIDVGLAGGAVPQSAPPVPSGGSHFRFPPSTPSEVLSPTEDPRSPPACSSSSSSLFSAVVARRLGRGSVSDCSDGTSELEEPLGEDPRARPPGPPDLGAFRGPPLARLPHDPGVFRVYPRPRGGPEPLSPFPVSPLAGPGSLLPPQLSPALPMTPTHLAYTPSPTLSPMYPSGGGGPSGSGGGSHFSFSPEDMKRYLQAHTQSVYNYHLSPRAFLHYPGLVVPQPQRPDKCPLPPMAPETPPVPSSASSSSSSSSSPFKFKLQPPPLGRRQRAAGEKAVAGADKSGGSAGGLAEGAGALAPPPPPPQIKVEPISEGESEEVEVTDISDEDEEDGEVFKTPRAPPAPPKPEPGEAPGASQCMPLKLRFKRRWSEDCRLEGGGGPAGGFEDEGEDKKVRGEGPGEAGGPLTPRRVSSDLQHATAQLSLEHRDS
The note with it: protein: recombinant; tags: N-terminal GST; dsDNA, one strand shown. The gist of the method: as §1

The target in experiment [12] is T7, ETV3L (Homo sapiens, UniProt Q6ZN32 1-361).
T7 sequence: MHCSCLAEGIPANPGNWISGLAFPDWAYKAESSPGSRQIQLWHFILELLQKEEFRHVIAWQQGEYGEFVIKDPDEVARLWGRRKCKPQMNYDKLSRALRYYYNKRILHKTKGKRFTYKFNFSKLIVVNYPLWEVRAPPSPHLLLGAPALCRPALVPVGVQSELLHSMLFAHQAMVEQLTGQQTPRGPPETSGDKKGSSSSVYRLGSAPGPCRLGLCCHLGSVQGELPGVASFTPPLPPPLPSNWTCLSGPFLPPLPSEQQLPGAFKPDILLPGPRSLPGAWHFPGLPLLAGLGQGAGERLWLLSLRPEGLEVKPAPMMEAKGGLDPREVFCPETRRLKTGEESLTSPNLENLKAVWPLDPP
Conditions: protein: recombinant; tags: N-terminal GST; dsDNA, one strand shown. Summed up: as §1

Experiment [13] deals with T8, ETS2 (Homo sapiens, UniProt P15036 1-469).
T8 sequence: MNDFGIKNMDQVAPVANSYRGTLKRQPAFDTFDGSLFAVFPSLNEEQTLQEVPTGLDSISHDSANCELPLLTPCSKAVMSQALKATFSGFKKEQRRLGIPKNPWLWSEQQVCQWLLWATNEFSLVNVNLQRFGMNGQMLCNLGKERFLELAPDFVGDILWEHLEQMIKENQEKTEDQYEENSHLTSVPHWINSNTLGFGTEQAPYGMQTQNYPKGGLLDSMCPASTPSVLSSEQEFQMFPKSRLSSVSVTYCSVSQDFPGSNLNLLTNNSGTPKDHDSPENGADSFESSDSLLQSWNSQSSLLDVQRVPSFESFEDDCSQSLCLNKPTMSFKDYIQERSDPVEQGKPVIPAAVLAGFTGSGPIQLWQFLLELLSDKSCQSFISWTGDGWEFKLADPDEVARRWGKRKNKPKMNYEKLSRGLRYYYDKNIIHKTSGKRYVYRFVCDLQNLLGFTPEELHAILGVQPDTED
The note with it: protein: recombinant; tags: N-terminal GST; dsDNA, one strand shown. Summed up:
as §1

Experiment [14] has as its target T9, SPDEF (Homo sapiens, UniProt O95238 1-335).
T9 sequence: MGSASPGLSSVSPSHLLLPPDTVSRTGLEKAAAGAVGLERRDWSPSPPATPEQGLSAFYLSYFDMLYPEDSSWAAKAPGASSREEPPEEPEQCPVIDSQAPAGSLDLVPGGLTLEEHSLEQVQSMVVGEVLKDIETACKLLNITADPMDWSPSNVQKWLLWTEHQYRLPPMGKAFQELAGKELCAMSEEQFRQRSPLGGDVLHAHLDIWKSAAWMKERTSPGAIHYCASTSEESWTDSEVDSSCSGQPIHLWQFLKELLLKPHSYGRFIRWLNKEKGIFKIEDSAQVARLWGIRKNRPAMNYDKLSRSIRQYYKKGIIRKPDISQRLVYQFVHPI
Conditions: protein: recombinant; tags: N-terminal GST; dsDNA, one strand shown. Summed up: as §1

Experiment [15] deals with T10, ETV7 (Homo sapiens, UniProt Q9Y603 1-341).
T10 sequence: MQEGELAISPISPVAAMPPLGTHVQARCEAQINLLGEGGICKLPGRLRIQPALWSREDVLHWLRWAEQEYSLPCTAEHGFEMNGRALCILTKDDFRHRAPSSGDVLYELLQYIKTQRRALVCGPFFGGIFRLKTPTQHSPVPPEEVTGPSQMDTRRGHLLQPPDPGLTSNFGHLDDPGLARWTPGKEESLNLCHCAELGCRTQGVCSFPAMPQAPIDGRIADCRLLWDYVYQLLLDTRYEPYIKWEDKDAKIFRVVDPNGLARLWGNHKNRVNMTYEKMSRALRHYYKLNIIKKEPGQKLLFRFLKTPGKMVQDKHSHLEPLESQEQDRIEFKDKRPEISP
Conditions: protein: recombinant; tags: N-terminal GST; dsDNA, one strand shown. The gist of the method:
as §1

Experiment [16] deals with T11, ELF5 (Homo sapiens, UniProt Q9UKW6-2 1-255).
T11 sequence: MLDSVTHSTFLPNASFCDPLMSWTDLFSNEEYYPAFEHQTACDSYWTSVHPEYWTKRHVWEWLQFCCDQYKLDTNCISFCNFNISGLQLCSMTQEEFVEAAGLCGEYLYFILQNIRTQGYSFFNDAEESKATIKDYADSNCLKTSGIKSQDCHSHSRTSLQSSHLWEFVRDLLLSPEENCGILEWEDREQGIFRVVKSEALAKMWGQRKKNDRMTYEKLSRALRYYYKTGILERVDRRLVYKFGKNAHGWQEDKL
Conditions: protein: recombinant; tags: N-terminal GST; dsDNA, one strand shown. Summed up: as §1

Experiment [17] concerns the target T12, ETV3 (Homo sapiens, UniProt P41162-2 1-143).
T12 sequence: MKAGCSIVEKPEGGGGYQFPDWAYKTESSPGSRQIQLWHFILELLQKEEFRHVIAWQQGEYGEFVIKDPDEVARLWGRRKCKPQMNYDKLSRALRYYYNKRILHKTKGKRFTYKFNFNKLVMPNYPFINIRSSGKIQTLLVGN
The note with it: protein: recombinant; tags: N-terminal GST; dsDNA, one strand shown. Summed up: as §1

The target in experiment [18] is ETV6 (Homo sapiens, UniProt P41212 1-452). Conditions: protein: recombinant; tags: N-terminal GST; dsDNA, one strand shown. Summed up: as §1
ETV6, sequence (P41212 whole entry): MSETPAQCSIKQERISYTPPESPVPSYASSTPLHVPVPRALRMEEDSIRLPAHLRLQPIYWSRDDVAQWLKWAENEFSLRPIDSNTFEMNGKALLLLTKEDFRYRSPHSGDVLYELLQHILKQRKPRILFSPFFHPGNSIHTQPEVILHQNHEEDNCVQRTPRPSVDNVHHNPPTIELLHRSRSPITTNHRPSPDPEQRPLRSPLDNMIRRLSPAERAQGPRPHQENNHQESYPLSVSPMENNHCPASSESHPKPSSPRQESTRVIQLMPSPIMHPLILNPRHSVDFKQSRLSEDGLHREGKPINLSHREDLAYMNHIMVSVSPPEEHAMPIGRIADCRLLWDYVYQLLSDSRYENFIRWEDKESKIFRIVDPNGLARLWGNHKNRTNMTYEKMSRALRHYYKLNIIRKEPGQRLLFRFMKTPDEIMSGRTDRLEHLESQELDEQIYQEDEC

ELF4, sequence (Q99607 whole entry): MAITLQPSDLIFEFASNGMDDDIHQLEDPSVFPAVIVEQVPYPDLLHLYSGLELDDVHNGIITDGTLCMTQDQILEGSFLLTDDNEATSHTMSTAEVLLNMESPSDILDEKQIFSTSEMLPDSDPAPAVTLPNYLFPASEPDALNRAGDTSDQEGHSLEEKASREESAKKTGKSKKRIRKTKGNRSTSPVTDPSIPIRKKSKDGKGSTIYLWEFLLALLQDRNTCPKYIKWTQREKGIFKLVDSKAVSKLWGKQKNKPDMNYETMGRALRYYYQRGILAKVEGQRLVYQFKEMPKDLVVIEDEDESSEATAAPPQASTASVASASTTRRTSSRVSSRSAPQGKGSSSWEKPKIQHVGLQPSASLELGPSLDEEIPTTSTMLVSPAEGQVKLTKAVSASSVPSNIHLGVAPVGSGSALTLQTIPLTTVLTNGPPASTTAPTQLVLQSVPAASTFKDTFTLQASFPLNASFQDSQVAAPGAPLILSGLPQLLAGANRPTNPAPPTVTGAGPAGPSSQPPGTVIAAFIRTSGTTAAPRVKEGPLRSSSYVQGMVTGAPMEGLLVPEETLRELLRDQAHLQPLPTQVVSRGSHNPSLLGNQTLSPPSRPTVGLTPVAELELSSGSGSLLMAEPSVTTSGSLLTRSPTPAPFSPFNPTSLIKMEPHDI
CRX, sequence (O43186 whole entry): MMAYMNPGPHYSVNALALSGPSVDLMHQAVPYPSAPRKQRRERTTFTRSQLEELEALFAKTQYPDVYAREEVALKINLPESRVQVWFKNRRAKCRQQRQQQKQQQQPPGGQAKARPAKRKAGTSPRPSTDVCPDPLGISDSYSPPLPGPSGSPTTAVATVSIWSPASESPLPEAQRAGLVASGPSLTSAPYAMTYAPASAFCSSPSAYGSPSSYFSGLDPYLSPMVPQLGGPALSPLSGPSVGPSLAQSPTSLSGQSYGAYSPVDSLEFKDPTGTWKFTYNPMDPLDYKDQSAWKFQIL
HSF1, sequence (Q00613 whole entry): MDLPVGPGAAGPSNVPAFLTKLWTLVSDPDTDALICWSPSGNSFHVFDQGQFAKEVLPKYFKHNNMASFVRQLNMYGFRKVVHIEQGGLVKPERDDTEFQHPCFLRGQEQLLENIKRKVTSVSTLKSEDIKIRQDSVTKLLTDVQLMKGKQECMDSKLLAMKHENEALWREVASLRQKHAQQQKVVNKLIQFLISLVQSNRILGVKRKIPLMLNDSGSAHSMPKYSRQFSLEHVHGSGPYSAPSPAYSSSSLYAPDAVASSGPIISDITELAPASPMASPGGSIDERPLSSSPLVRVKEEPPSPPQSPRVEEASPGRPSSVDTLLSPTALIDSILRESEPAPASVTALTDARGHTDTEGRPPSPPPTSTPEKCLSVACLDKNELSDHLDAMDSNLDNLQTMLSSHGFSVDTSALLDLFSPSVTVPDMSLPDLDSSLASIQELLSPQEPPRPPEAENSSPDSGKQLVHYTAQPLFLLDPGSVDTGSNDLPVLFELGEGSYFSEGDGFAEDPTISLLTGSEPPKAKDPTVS
ETV5, sequence (P41161 whole entry): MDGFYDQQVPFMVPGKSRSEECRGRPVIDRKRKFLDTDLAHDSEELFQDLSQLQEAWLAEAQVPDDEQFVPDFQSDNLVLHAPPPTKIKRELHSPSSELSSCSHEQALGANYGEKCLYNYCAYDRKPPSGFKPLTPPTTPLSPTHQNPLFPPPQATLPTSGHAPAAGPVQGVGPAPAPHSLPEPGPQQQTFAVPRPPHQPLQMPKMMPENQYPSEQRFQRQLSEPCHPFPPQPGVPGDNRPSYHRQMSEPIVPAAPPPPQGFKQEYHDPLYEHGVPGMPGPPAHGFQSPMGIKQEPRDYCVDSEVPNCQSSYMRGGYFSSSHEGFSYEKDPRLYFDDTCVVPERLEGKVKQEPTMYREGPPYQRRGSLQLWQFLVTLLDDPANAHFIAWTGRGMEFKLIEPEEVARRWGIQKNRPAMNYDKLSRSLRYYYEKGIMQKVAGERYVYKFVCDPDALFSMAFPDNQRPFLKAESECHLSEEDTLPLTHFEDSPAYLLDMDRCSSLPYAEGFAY
ETV1, sequence (P50549 whole entry): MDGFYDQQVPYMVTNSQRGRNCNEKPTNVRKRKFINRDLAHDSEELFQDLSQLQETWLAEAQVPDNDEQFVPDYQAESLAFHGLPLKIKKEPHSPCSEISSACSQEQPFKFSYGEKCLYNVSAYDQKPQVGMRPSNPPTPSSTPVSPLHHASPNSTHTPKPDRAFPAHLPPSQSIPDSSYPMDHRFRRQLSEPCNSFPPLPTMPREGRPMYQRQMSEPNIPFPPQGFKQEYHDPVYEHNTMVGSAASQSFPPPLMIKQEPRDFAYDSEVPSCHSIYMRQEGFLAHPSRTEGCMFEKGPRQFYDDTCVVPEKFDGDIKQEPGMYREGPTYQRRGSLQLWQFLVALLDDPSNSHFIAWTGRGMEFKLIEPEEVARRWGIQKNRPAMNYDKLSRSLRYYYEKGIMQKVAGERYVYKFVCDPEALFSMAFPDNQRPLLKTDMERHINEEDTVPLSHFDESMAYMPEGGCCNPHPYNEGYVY

Regarding GATGAT, the binding signal is 1.18 fold enrichment (6-mer frequency, TF over GST control) in experiment [1]; 1.31 fold enrichment (6-mer frequency, TF over GST control) in [2]; 1.49 fold enrichment (6-mer frequency, TF over GST control) in [3]; 1.23 fold enrichment (6-mer frequency, TF over GST control) in experiment [4]; 1.32 fold enrichment (6-mer frequency, TF over GST control) in experiment [5]; 1.26 fold enrichment (6-mer frequency, TF over GST control) in experiment [6]. Besides, the binding signal was 1.33 fold enrichment (6-mer frequency, TF over GST control) in experiment [7]; 1.33 fold enrichment (6-mer frequency, TF over GST control) in experiment [8]; 1.68 fold enrichment (6-mer frequency, TF over GST control) in experiment [9]; 1.27 fold enrichment (6-mer frequency, TF over GST control) in [10]; 1.5 fold enrichment (6-mer frequency, TF over GST control) in experiment [11]; 1.31 fold enrichment (6-mer frequency, TF over GST control) in experiment [12]. For the same sequence, the binding signal was 1.23 fold enrichment (6-mer frequency, TF over GST control) in experiment [13]; 1.32 fold enrichment (6-mer frequency, TF over GST control) in experiment [14]; 1.36 fold enrichment (6-mer frequency, TF over GST control) in experiment [15]; 1.24 fold enrichment (6-mer frequency, TF over GST control) in [16]; 1.39 fold enrichment (6-mer frequency, TF over GST control) in experiment [17]; 1.3 fold enrichment (6-mer frequency, TF over GST control) in [18].

The values are drawn from PMC7862700, “An all-to-all approach to the identification of sequence-specific readers for epigenetic DNA modifications on cytosine”.
